Measured values reported in PubChem BioAssay AID434989 (The Scripps Research Institute Molecular Screening Center, 2010).
In all, about 330,000 compounds went through this assay and about 1,400 (0.42%) were called active.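 The calls were made as follows: active = inhibition above its plate's threshold, mean inhibition of all tested compounds on the plate plus 3 SD (cut at about 37% in these data); inactive = the rest.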 Only a selection was taken, and actives are over-represented in it overall.

target: Orexin/Hypocretin receptor type 1 (Homo sapiens) (UniProt O43613); test: OX1R (HCRTR1) antagonists, primary screen, fluorescence, CHO/OX1R cells, Fluo-8 calcium, orexin A (AID 434989); details: Fluo-8 calcium fluorescence, at 5 µM, active compounds read high;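 also: 0% = orexin A challenge wells and 100% = SB-334867-A antagonist wells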
Sequence (O43613 whole entry, looked up): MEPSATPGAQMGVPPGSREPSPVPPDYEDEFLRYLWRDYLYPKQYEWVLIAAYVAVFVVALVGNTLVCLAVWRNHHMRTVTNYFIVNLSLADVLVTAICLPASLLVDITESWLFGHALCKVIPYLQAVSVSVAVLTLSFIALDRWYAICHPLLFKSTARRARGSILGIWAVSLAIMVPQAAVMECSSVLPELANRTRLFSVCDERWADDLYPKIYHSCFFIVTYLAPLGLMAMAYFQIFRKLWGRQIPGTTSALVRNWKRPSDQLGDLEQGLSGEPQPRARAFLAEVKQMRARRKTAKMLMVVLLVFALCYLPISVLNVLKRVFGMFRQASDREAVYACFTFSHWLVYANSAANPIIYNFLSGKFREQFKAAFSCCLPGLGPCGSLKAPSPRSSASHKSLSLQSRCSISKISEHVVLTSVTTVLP

inhibition, active:
COc1cccc(/C=N/Nc2cc(C)nc(-c3ccccc3O)n2)c1O 93.8%
O=C(CC(O)(C(F)(F)F)C(F)(F)F)Nc1ccc(Cl)c(Cl)c1 62.6%
O=c1c2ccccc2nc2n1C(CSCc1cccc(C(F)(F)F)c1)CS2 (stereo unspecified) 45.5%
S=c1[nH]nc(-c2cc(-c3ccccc3)n[nH]2)n1/N=C/c1c2ccccc2cc2ccccc12 44.8%
Cc1cc(C)cc(NC(=O)C2CCCN2S(=O)(=O)c2cccc3cccnc23)c1 (stereo unspecified) 104%
Oc1c(Cl)cc(Cl)c(Cl)c1Cc1c(O)c(Cl)cc(Cl)c1Cl 42.3%
O=C(NC(Cc1c[nH]c2ccccc12)C(=O)N/N=C/c1ccc(Br)cc1)c1cccs1 (stereo unspecified) 52.5%
CC1=C/C(=N\OS(=O)(=O)c2ccccc2)C=CC1=O 50.8%
CCCCCCCCCCOC(=O)Cn1c(COc2cccc(OC)c2)[n+](C)c2ccccc21 41.4%
CCN(CC)c1ccc(/C=N/NC(=O)c2cnccn2)c(O)c1 48.7%
CCCCCCCCCCOC(=O)Cn1c(COc2ccc(C)cc2)[n+](C)c2ccccc21 51.1%
c1ccc2c(c1)OCC(CNc1ncnc3nc[nH]c13)O2 (stereo unspecified) 90.5%
COc1cc(SC#N)ccc1N=Cc1c(C)[nH]n(-c2ccc(C)cc2)c1=O 67.5%
Cc1ccc(NC(=O)COc2ccc(-n3ccnc3)cc2)cc1Cl 49.1%

inhibition, inactive:
CCN(CC(=O)NC(C)C)C(=O)c1cc(S(=O)(=O)N2CCCCC2)ccc1N1CCCCC1 -37.7%
Cc1c(NC(=O)C(C)OC(=O)c2ccccc2O)c(=O)n(-c2ccccc2)n1C (stereo unspecified) -6.55%
CN(C(=O)c1cccc(NC(=O)Cc2ccc([N+](=O)[O-])cc2)c1)C1CCC1 -24%
COc1ccc(C(=O)C(C)OC(=O)c2cccc(S(=O)(=O)Nc3c(C)n(C)n(-c4ccccc4)c3=O)c2)cc1 (stereo unspecified) -5.98%
S=C(NCC1COc2ccccc2O1)Nc1ccc(Br)cc1 (stereo unspecified) 15.9%
CCn1nnc2cc(C(=O)Nc3ccc(C(=O)OC(C)C)cc3)ccc21 -14.8%
CCCCNc1c(-c2ccc(OC)c(Sc3ccc(OC)cc3)c2)nc2ccc(Cl)cn12 -30.4%
CCN(CC)C(=O)[C@H]1CC(CC(=O)NCc2ccco2)C(=O)N2CCc3c([nH]c4ccccc34)[C@]12C (stereo partly specified) -11.1%
CC(=O)c1c(C)[nH]c(C(=O)COC(=O)c2cccs2)c1C -11.4%
Cn1c(N)c(C(=O)COC(=O)c2cnc(Cl)c(Cl)c2)c(=O)n(C)c1=O -7.14%
c1ccc(-c2cc(-c3ccccc3)[nH]n2)cc1 -9.86%
O=C(CCC(=O)OCc1ccc(Cl)cc1)Nc1ccccc1 -9.06%
CC[C@]12c3[nH]c4ccc(Cl)cc4c3CCN1C(=O)[C@@H](CC(=O)NCCCOC)C[C@@H]2C(=O)N1CCN(C(=O)c2ccco2)CC1 -0.28%
Cc1nn(-c2ccccc2)nc1C(=O)OCC(=O)N1CCCCC1C (stereo unspecified) -14.9%
O=C(Nc1nccs1)C1CCCN1S(=O)(=O)c1cccc2cccnc12 (stereo unspecified) -11.2%
Nc1ncnc2c1ncn2[C@@H]1O[C@H](CNCc2cccn2-c2nccs2)[C@@H](O)[C@H]1O -6.54%
CC(C)(C)c1ccc(/C=C/C(=O)Nc2ncccn2)cc1 -7.7%
COCCNC(=S)N/N=C/c1c(C)[nH]c2ccccc12 -0.83%
CN(C)C(=O)CCc1ccc2c3c([nH]c2c1)[C@]1(CCC2CCCC2)[C@@H](C(=O)N2CCOCC2)C[C@H](CC(=O)NCc2ccco2)C(=O)N1CC3 -19.7%
Cc1ccc(NC(=O)c2ccc(Cl)nc2)cc1S(=O)(=O)N1CCOCC1 -13.6%
COc1cccc(C(=O)NNC(=O)c2cccc(F)c2)c1 -14.5%
O=C(COC(=O)c1ccccn1)NNC(=O)c1ccc(Br)cc1 -3.43%
NS(=O)(=O)c1cccc(NC(=O)COC(=O)c2cc([N+](=O)[O-])ccc2N2CCCC2)c1 -7.78%
CC(=O)Nc1ccc(NC(=O)COC(=O)C2CCC(C(C)(C)C)CC2)cc1 (stereo unspecified) -1.79%
OC(CNCCc1ccc(Cl)cc1Cl)COc1ccccc1 (stereo unspecified) -12.8%
N#C/C(=C1/CCCN1)c1ccccn1 -3.72%
O=C(COC(=O)COc1cccc(F)c1)NCC1CCCCC1 -16.8%
O=C1[C@@H](c2ccccc2)[C@@H](c2ccccc2)N1c1cccnc1 42.8%
C/C(N)=C(/C#N)C(=O)COC(=O)c1cc(-c2cccc(Br)c2)nc2ccccc12 15.2%
CCn1c(COc2cccc(OC)c2)nnc1SCC(=O)N1CCOCC1 -6.58%
O=C(CSc1nnc(-c2ccncc2)o1)Nc1cccc(Cl)c1 -0.1%
COc1ccccc1CNC(=O)c1ccc(Cl)c(S(=O)(=O)N2CCCC2)c1 -20%
CCN(CC)S(=O)(=O)c1ccc(N2CCCC2)c(NC(=O)c2ccc([N+](=O)[O-])o2)c1 25.1%
CCN(CC(=O)Nc1ccccc1OC)C(=O)CC1CC2CCC1C2 (stereo unspecified) -19.5%
O=C(O)c1ccc2c3c(cccc13)C(=O)N(OS(=O)(=O)c1ccccc1)C2=O -7.84%
O=C(C[C@H]1C/C=C\C[C@@H](NC(=O)OCC2c3ccccc3-c3ccccc32)C(=O)O[C@@H](c2ccccc2)CNC1=O)N[C@H](CO)Cc1ccccc1 -18.2%
O=C(NCCc1ccco1)c1ccc(OCc2cn3ccccc3n2)cc1 -20.6%
COc1ccc2[nH]c3c(c2c1)CCN1C(=O)C(CC(=O)NCc2cccc(C(F)(F)F)c2)C[C@H](C(=O)N2CCOCC2)[C@@]31C (stereo partly specified) -21.4%
COc1ccc(S(=O)(=O)N(C)C[C@H]2Oc3ccc(NS(=O)(=O)c4cccs4)cc3CC(=O)N([C@H](C)CO)C[C@H]2C)cc1 -17.2%
C/C(N)=C(/C#N)C(=O)COC(=O)c1cc(-c2ccccc2)nc2ccc(Br)cc12 5.4%
COc1cccc(C(=O)OCC(=O)c2[nH]c(C)c(C(C)=O)c2C)c1 11%
Cc1cc(C)nc(NC(=O)Nc2ccccc2C(F)(F)F)n1 -30.4%
COc1cccc(-c2sc3ccc(OC)cc3c2-c2ccc(OCCN3CCCCC3)cc2)c1 29.6%
Cc1cc(N2CCCC2)ccc1NC(=O)COc1ccc(Cl)cc1 23.4%
Cc1ccc(-n2[nH]c(C)c(/C=N/NC(=O)c3cccc([N+](=O)[O-])c3)c2=O)cc1C 7.53%
c1ccc(-c2cc3c(NCC4COc5ccccc5O4)ncnc3s2)cc1 (stereo unspecified) -20%
CC(=O)Nc1ccc(S(=O)(=O)NCC(=O)OCC(=O)c2ccc[nH]2)cc1 -2.13%
CC1(C)C[C@H]2C3=CCC4[C@@]5(C)CC[C@H](O)[C@](C)(CO)C5CC[C@@]4(C)[C@]3(C)C[C@@H](O)[C@@]2(CO)[C@@H](O)[C@@H]1O (stereo partly specified) -0.97%
CN(c1ccccc1)S(=O)(=O)c1cccc(NC(=O)Cc2c(F)cccc2Cl)c1 11.3%
Cc1cccc(NC(=O)NC(=S)NC(=O)c2ccccc2)c1 -26.4%
CCN(C[C@H]1N[C@@](CC)(C(=O)OC)[C@H]2C(=O)N(Cc3ccccc3)C(=O)[C@@H]12)S(=O)(=O)c1ccccc1 -23.9%
COc1ccc(CNC(=O)C[C@H]2C[C@H](C(=O)N3CCOCC3)[C@@]3(CCC4CCCC4)c4[nH]c5ccc(Cl)cc5c4CCN3C2=O)cc1OC 19.8%
COC(=O)[C@]1(Cc2ccccc2)N[C@H](CN(C)S(=O)(=O)c2ccc(OC(F)(F)F)cc2)[C@@H]2C(=O)N(Cc3ccccc3)C(=O)[C@@H]21 -14.3%
COc1ccc(CNC(=O)C[C@H]2C[C@H](C(=O)N3CCOCC3)[C@@]3(C)c4[nH]c5cc(CCC(=O)N(C)C)ccc5c4CCN3C2=O)cc1OC -8.18%
Cc1cc(-c2ccc(C)c(S(=O)(=O)Nc3ccc(S(N)(=O)=O)cc3)c2)on1 15.6%
O=C(Nc1ccc(C(=O)N2CCCCC2)cc1)c1cccc([N+](=O)[O-])c1 1.86%
Cc1cc(C)cc(OCC(=O)NC(C)c2ccccc2)c1 (stereo unspecified) -37.8%
Cn1nccc1C(=O)NC1CCCc2c1cnn2-c1ccccc1F (stereo unspecified) 8.33%
CC(=O)N1CCCc2cc(S(=O)(=O)N3CCCC(C(=O)NCc4ccc(Cl)cc4)C3)ccc21 (stereo unspecified) -22.5%
CN(C(=O)c1cccc(NC(=O)Cc2cccc([N+](=O)[O-])c2)c1)C1CCCCC1 -12.3%
O=c1c2ccccc2nc2n1C(CSCc1ccccc1)CS2 (stereo unspecified) -3.31%
O=C(COc1ccc(Cl)cc1)NC(=S)Nc1ccccc1N1CCOCC1 -46.4%
CCC1CCCCN1C(=S)NC(=O)c1ccco1 (stereo unspecified) 5.19%
COc1ccc(CNC(=O)CNC(=O)c2sc3ccccc3c2Cl)cc1OC -23.5%
O=C(Nc1cc(S(=O)(=O)N2CCOCC2)ccc1N1CCOCC1)c1c(F)cccc1Cl -20%
CN(C)CCNC(=O)c1[nH]nc2c1CCc1ccccc1-2 -12%
CCC(=O)N1CCN(c2ccccc2NC(=O)COc2cccc(C)c2C)CC1 -25.6%
